Test results taken from PubChem BioAssay (EPA / NIEHS).
Calls of active or inactive are those of the source. Rule for the calls: active = hit-call score of the fitted dose curve at least 0.9, where 1 is the maximum; inactive = score below 0.9.

Legend:
[1] = ATG_PBREM_CIS: Attagene CIS-FACTORIAL HepG2 Assay for human Phenobarbital-responsive Enhancer Module (PBREM) (AID 2282955); conditions: HepG2 PBREM cis-reporter, Attagene multiplexed transcription; actives raise or lower the signal
Procedure, shortened: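 Endogenous transcription factor activity was read from reporter transcripts in transiently transfected human HepG2 liver cells after 24 h dosing. RT-PCR products were fluorescently labelled, HpaI-cut and sized by capillary electrophoresis; activity fitted bidirectionally against DMSO baseline.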

[2] = target: Paired box protein Pax-6 (Homo sapiens) (UniProt P26367); experiment: ATG_Pax6_CIS: Attagene CIS-FACTORIAL HepG2 Assay for human Paired Box 6 (PAX6) (AID 2282956); conditions: HepG2 CIS-FACTORIAL PAX6 reporter transcription, RNA readout; actives raise or lower the signal
Chain of Paired box protein Pax-6 (Homo sapiens) (P26367 whole entry, looked up): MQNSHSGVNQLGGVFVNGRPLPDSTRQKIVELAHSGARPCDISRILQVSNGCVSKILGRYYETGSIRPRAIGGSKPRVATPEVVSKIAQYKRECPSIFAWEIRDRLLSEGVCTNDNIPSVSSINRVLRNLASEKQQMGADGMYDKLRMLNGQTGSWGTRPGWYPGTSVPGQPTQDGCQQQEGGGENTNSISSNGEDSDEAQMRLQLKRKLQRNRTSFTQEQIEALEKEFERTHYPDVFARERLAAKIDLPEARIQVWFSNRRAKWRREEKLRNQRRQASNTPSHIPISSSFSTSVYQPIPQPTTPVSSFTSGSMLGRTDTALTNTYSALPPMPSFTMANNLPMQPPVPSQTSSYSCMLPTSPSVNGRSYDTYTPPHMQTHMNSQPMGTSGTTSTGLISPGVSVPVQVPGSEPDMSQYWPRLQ
Procedure, shortened: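 Values derive from bidirectional curve fitting of reporter mRNA signal relative to DMSO. HepG2 cells bearing transfected cis-regulated MRTUs were exposed for 24 h; transcripts were read by RT-PCR and capillary electrophoresis.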

[3] = ATG_PXRE_CIS: Attagene CIS-FACTORIAL HepG2 Assay for human Pregnane X Receptor Element (PXRE) (AID 2282957); conditions: HepG2 Attagene CIS-FACTORIAL PXRE reporter, mRNA; actives raise or lower the signal
Procedure, shortened: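 Endogenous transcription factor activity in HepG2 was gauged through induction of reporter mRNA driven by a cis-regulating promoter element, sampled 24 h post-treatment. Activity was fitted in both directions against DMSO negative control.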

[4] = ATG_RORE_CIS: Attagene CIS-FACTORIAL HepG2 Assay for human RAR-related Orphan Receptor Element (RORE) (AID 2282959); conditions: HepG2 Attagene cis-factorial RORE reporter, mRNA; actives raise or lower the signal
Procedure, shortened: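 RORE reporter transcripts reflecting endogenous factor activity were read after 24 h compound exposure of transfected HepG2 cells, using reverse transcription, PCR, fluorescent labelling and capillary electrophoresis sizing. Gain or loss fitted against DMSO.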

[5] = ATG_Sox_CIS: Attagene CIS-FACTORIAL HepG2 Assay for human SRY-box transcription factor (SOX) (AID 2282960); conditions: HepG2 Attagene cis-factorial SOX reporter, mRNA; actives raise or lower the signal
Procedure, shortened: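 Reporter transcripts, measured by RT-PCR and capillary electrophoresis of labelled fragments, report endogenous SOX transcription factor activity. Transiently transfected human HepG2 cells receive chemical for 24 h; changes in either direction are fitted relative to DMSO.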

[6] = target: Transcription factor Sp1 (Homo sapiens) (UniProt P08047); experiment: ATG_Sp1_CIS: Attagene CIS-FACTORIAL HepG2 Assay for human Specificity Protein 1 (Sp1) (AID 2282961); conditions: HepG2 Sp1 cis-reporter transcription, actives raise or lower the signal
Chain of Transcription factor Sp1 (Homo sapiens) (P08047 whole entry, looked up): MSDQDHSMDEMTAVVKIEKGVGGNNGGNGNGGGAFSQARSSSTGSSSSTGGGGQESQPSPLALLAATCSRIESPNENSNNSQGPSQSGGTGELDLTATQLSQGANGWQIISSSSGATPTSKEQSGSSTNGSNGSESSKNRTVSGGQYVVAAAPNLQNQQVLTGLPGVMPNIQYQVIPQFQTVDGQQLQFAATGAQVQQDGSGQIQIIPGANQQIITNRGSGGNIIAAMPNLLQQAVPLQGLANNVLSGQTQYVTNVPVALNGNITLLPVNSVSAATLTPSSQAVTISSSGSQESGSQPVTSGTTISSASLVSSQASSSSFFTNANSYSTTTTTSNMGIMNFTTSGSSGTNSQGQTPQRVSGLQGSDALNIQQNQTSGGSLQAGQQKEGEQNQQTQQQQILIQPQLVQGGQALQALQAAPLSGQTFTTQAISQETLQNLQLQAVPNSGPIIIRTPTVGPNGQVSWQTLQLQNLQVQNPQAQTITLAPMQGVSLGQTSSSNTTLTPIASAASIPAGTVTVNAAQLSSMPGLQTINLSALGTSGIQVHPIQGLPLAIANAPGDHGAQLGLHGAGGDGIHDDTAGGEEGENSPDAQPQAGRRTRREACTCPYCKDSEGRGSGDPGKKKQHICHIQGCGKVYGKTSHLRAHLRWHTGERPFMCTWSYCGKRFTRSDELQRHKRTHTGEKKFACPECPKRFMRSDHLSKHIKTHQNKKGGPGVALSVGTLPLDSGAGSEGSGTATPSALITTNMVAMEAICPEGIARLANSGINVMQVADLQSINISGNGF
Procedure, shortened: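 Read-out is reporter transcript level, measured by RT-PCR and fluorescent capillary electrophoresis after 24 h chemical treatment. System: transiently transfected HepG2 cells reporting endogenous transcription factor activity; gain or loss fitted against DMSO baseline.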

[7] = ATG_SREBP_CIS: Attagene CIS-FACTORIAL HepG2 Assay for human Sterol Regulatory Element Binding (SREBP) (AID 2282962); conditions: HepG2 Attagene cis-factorial SREBP reporter, mRNA; actives raise or lower the signal
Procedure, shortened: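 Values derive from bidirectional curve fitting with DMSO as baseline. The underlying measurement is reporter mRNA from cis-element-regulated units in transiently transfected HepG2, quantified by RT-PCR and capillary electrophoresis after 24 h exposure.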

[8] = target: Signal transducer and activator of transcription 3 (Homo sapiens) (UniProt P40763); experiment: ATG_STAT3_CIS: Attagene CIS-FACTORIAL HepG2 Assay for human Signal Transducer and Activator of Transcription 3 (STAT3) (AID 2282963); conditions: HepG2, Attagene cis-factorial STAT3 reporter transcription; actives raise or lower the signal
Chain of Signal transducer and activator of transcription 3 (Homo sapiens) (P40763 whole entry, looked up): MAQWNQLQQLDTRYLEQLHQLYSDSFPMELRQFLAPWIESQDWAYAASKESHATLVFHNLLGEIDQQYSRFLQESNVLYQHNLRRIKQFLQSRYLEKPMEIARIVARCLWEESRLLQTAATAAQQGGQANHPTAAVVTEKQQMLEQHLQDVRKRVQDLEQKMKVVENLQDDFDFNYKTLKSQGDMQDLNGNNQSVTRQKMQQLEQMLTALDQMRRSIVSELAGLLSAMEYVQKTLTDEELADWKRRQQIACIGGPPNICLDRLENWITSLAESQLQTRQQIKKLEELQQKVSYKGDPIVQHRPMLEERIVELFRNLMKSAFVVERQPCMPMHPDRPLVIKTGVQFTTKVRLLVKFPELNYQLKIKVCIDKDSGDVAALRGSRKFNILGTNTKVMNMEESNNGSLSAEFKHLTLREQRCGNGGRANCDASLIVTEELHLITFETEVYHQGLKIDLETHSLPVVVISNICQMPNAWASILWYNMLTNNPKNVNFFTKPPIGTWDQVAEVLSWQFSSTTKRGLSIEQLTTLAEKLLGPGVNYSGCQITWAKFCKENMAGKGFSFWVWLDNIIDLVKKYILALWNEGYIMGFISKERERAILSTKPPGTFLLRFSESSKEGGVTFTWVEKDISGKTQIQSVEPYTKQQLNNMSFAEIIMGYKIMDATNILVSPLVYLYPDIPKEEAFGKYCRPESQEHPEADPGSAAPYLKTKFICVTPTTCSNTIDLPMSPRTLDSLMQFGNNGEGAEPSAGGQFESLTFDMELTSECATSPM
Procedure, shortened: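 Uses human liver HepG2 transiently carrying cis-regulated reporter transcription units. Following 24 h dosing, reporter mRNA induction was detected by RT-PCR and capillary electrophoresis, analysed bidirectionally versus DMSO.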

[9] = ATG_TA_CIS: Attagene CIS-FACTORIAL HepG2 Assay for human TA Basal Promoter (AID 2282964); conditions: HepG2 Attagene CIS-factorial TA basal promoter reporter; actives raise or lower the signal
Procedure, shortened: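 Read-out: fluorescent reporter-transcript fragments resolved by capillary electrophoresis after RT-PCR and HpaI digestion. Source: HepG2 cells carrying transiently transfected multi-reporter cis constructs, treated 24 h. Endpoint fitted bidirectionally relative to DMSO.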

[10] = ATG_PPRE_CIS: Attagene CIS-FACTORIAL HepG2 Assay for human Peroxisome Proliferator-activated Response Element (PPRE) (AID 2282958); conditions: HepG2 PPRE cis-element reporter, Attagene transcription factor profiling; actives raise or lower the signal
Procedure, shortened: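 Endogenous PPRE-driven transcription is measured in HepG2 cells carrying transfected multi-reporter constructs. Reporter transcripts are quantified by RT-PCR, HpaI digestion and capillary electrophoresis 24 h after dosing. DMSO baseline, bidirectional fit.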

CC(C)c1ccc(C(=O)N=C(N)N)cc1S(C)(=O)=O
outcome [1]: inactive | outcome [2]: inactive | AC50 [3]: 31.7 µM (active) | outcome [4]: inactive | outcome [5]: inactive | outcome [6]: inactive | outcome [7]: inactive | outcome [8]: inactive | outcome [9]: inactive

C[Si]1(C)O[Si](C)(C)O[Si](C)(C)O[Si](C)(C)O1
outcome [1]: inactive | outcome [2]: inactive | AC50 [3]: 26.6 µM (active) | outcome [10]: inactive | outcome [4]: inactive | outcome [5]: inactive | outcome [6]: inactive | outcome [7]: inactive | outcome [8]: inactive | outcome [9]: inactive

O=C(O)CCCCC(=O)O
outcome [1]: inactive | outcome [2]: inactive | AC50 [3]: 55 µM (active) | outcome [10]: inactive | outcome [4]: inactive | outcome [5]: inactive | outcome [6]: inactive | outcome [7]: inactive | outcome [8]: inactive | outcome [9]: inactive

Cc1ccc2ncccc2c1
outcome [1]: inactive | outcome [2]: inactive | outcome [3]: inactive | outcome [10]: inactive | outcome [4]: inactive | outcome [5]: inactive | outcome [6]: inactive | outcome [7]: inactive | outcome [8]: inactive | outcome [9]: inactive

Cc1ccc(Cl)cc1
outcome [1]: inactive | outcome [2]: inactive | outcome [3]: inactive | outcome [10]: inactive | outcome [4]: inactive | outcome [5]: inactive | outcome [6]: inactive | outcome [7]: inactive | outcome [8]: inactive | outcome [9]: inactive

Cc1nc(-c2ccc3c(c2)CCN(CCC2CCC(NC(=O)/C=C/c4ccc(F)cc4)CC2)CC3)no1 (stereo not drawn)
outcome [1]: inactive | outcome [2]: inactive | outcome [3]: inactive | outcome [10]: inactive | outcome [4]: inactive | outcome [5]: inactive | outcome [6]: inactive | outcome [7]: inactive | outcome [8]: inactive | outcome [9]: inactive

CCCc1cc(=O)[nH]c(=S)[nH]1
outcome [1]: inactive | outcome [2]: inactive | AC50 [3]: 65.4 µM (active) | outcome [10]: inactive | outcome [4]: inactive | outcome [5]: inactive | outcome [6]: inactive | outcome [7]: inactive | outcome [8]: inactive | outcome [9]: inactive

COCCOCCOC
outcome [1]: inactive | outcome [2]: inactive | outcome [3]: inactive | outcome [10]: inactive | outcome [4]: inactive | outcome [5]: inactive | outcome [6]: inactive | outcome [7]: inactive | outcome [8]: inactive | outcome [9]: inactive

O=C(OCCCCCOC(=O)c1ccccc1)c1ccccc1
outcome [1]: inactive | outcome [2]: inactive | outcome [3]: inactive | outcome [10]: inactive | outcome [4]: inactive | outcome [5]: inactive | outcome [6]: inactive | outcome [7]: inactive | outcome [8]: inactive | outcome [9]: inactive

Cc1cc(=O)[nH]c(=S)[nH]1
outcome [1]: inactive | outcome [2]: inactive | outcome [3]: inactive | outcome [10]: inactive | outcome [4]: inactive | outcome [5]: inactive | outcome [6]: inactive | outcome [7]: inactive | outcome [8]: inactive | outcome [9]: inactive

C=CCc1ccc(O)c(OC)c1
outcome [1]: inactive | outcome [2]: inactive | outcome [3]: inactive | outcome [10]: inactive | outcome [4]: inactive | outcome [5]: inactive | outcome [6]: inactive | outcome [7]: inactive | outcome [8]: inactive | outcome [9]: inactive

Nc1ccc2c(c1)C(=O)c1ccccc1C2=O
outcome [1]: inactive | outcome [2]: inactive | AC50 [3]: 26.9 µM (active) | outcome [10]: inactive | outcome [4]: inactive | outcome [5]: inactive | outcome [6]: inactive | outcome [7]: inactive | outcome [8]: inactive | outcome [9]: inactive

CCOC(=O)CCC(=O)OCC
outcome [1]: inactive | outcome [2]: inactive | AC50 [3]: 47.8 µM (active) | outcome [10]: inactive | outcome [4]: inactive | outcome [5]: inactive | outcome [6]: inactive | outcome [7]: inactive | outcome [8]: inactive | outcome [9]: inactive

COc1cc(-c2nc(NC(=O)c3cc4cc(C)cc(C)c4n3CC(=O)O)sc2CCC2CCCCC2)c(OC)cc1Cl
AC50 [1]: 4.42 µM (active) | AC50 [2]: 14.2 µM (active) | outcome [3]: inactive | outcome [10]: inactive | AC50 [4]: 10.4 µM (active) | AC50 [5]: 100 µM (active) | AC50 [6]: 2.83 µM (active) | outcome [7]: inactive | outcome [8]: inactive | AC50 [9]: 10.3 µM (active)

Oc1ccc2c(c1)OC[C@@H](N1CCC(O)(c3ccc(F)cc3)CC1)[C@H]2O
AC50 [1]: 43.2 µM (active) | AC50 [2]: 63.7 µM (active) | AC50 [3]: 13.7 µM (active) | outcome [10]: inactive | AC50 [4]: 50 µM (active) | outcome [5]: inactive | outcome [6]: inactive | outcome [7]: inactive | outcome [8]: inactive | outcome [9]: inactive

c1cc(-c2ccncc2)ccn1
outcome [1]: inactive | outcome [2]: inactive | outcome [3]: inactive | outcome [10]: inactive | outcome [4]: inactive | outcome [5]: inactive | outcome [6]: inactive | outcome [7]: inactive | outcome [8]: inactive | outcome [9]: inactive

CCCCCCCCCCCC(=O)OC
outcome [1]: inactive | outcome [2]: inactive | outcome [3]: inactive | outcome [10]: inactive | outcome [4]: inactive | outcome [5]: inactive | outcome [6]: inactive | AC50 [7]: 59.6 µM (active) | outcome [8]: inactive | outcome [9]: inactive

CC=Cc1ccc(O)c(OC)c1
outcome [1]: inactive | outcome [2]: inactive | AC50 [3]: 26.1 µM (active) | outcome [10]: inactive | outcome [4]: inactive | outcome [5]: inactive | outcome [6]: inactive | outcome [7]: inactive | outcome [8]: inactive | outcome [9]: inactive

COCCOC[C@H](CC1(C(=O)NC2CCC(C(=O)O)CC2)CCCC1)C(=O)Oc1ccc2c(c1)CCC2 (stereo partly drawn)
outcome [1]: inactive | outcome [2]: inactive | AC50 [3]: 20.2 µM (active) | outcome [10]: inactive | outcome [4]: inactive | outcome [5]: inactive | outcome [6]: inactive | outcome [7]: inactive | outcome [8]: inactive | outcome [9]: inactive

Cc1ccc(C(C)C)c(O)c1
outcome [1]: inactive | outcome [2]: inactive | AC50 [3]: 34.5 µM (active) | outcome [10]: inactive | outcome [4]: inactive | outcome [5]: inactive | outcome [6]: inactive | outcome [7]: inactive | outcome [8]: inactive | outcome [9]: inactive

CC1(C)NC(=O)NC1=O
outcome [1]: inactive | outcome [2]: inactive | AC50 [3]: 25.7 µM (active) | outcome [10]: inactive | outcome [4]: inactive | outcome [5]: inactive | outcome [6]: inactive | outcome [7]: inactive | outcome [8]: inactive | outcome [9]: inactive

Cc1oc(-c2ccccc2)nc1CCOc1cccc2c1ccn2CCC(=O)O
outcome [1]: inactive | outcome [2]: inactive | outcome [3]: inactive | AC50 [10]: 0.0633 µM (active) | AC50 [4]: 23.8 µM (active) | outcome [5]: inactive | outcome [6]: inactive | AC50 [7]: 26.8 µM (active) | outcome [8]: inactive | outcome [9]: inactive

Cc1ccc(N(C)C)cc1
outcome [1]: inactive | outcome [2]: inactive | AC50 [3]: 27.4 µM (active) | outcome [10]: inactive | outcome [5]: inactive | outcome [6]: inactive | outcome [7]: inactive | outcome [8]: inactive | outcome [9]: inactive

Cc1ccc(C)c(O)c1C
outcome [1]: inactive | outcome [2]: inactive | outcome [3]: inactive | outcome [10]: inactive | outcome [4]: inactive | outcome [5]: inactive | outcome [6]: inactive | outcome [7]: inactive | outcome [8]: inactive | outcome [9]: inactive

Nc1ccccc1N
outcome [1]: inactive | AC50 [2]: 23 µM (active) | AC50 [3]: 82.4 µM (active) | AC50 [10]: 15.7 µM (active) | AC50 [4]: 28.5 µM (active) | outcome [5]: inactive | AC50 [6]: 25.9 µM (active) | outcome [7]: inactive | outcome [8]: inactive | AC50 [9]: 50.8 µM (active)

O=C(O)Cc1ccccc1Nc1c(Cl)cccc1Cl
outcome [1]: inactive | outcome [2]: inactive | AC50 [3]: 25.8 µM (active) | outcome [10]: inactive | outcome [4]: inactive | outcome [5]: inactive | outcome [6]: inactive | outcome [7]: inactive | outcome [8]: inactive | outcome [9]: inactive

FC(F)(F)C(F)(F)C(F)(F)C(F)(F)C(F)(F)C(F)(F)CCI
outcome [1]: inactive | outcome [2]: inactive | outcome [3]: inactive | outcome [10]: inactive | outcome [4]: inactive | outcome [5]: inactive | outcome [6]: inactive | outcome [7]: inactive | outcome [8]: inactive | outcome [9]: inactive
